In PubChem BioAssay AID1159580 (chemical genetic matrix, 2015):
Several values for one entry are separate records, joined by “and”; a condition that tells them apart may be missing. Identical values can stand only once. About 2,000 (36%) of roughly 5,500 compounds were called active. Roughly 18% stayed inconclusive and do not appear here. Cut-off read from the data, not from the text of the source: active = normalized growth mostly below about 0.91 (no sharp cut-off); inconclusive = no clear call, values can overlap the other calls; inactive = mostly above about 0.92. The list shows a part of the results.

Experiment: chemical genetic growth profiling, strain panel (AID 1159580);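 note: tested at 20 µM; growth read once vehicle control cultures reached saturation at 30 °C; 1 = growth at the plate median or of vehicle wells; lower values mean less growth of the strain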
Details: S. cerevisiae deletion strains, growth OD

Measured: normalized growth

CC(=O)N=c1sc(S(N)(=O)=O)nn1C
inactive: locus YAL013W, strain DEP1, stronger effect = lower value 1.01 | locus YAL021C, strain ccr4, stronger effect = lower value 1.01 | locus YAL026C, strain drs2, stronger effect = lower value 1.01 | locus YAL030W, strain snc1, stronger effect = lower value 1 | locus YBL061C, strain skt5, stronger effect = lower value 1.01 | locus YBR009C, strain hhf1, stronger effect = lower value 1 | locus YBR021W, strain FUR4, stronger effect = lower value 1.02 | locus YBR023C, strain chs3, stronger effect = lower value 1.01 | locus YBR171W, strain sec66, stronger effect = lower value 1.03 | locus YBR229C, strain ROT2, stronger effect = lower value 1.01 | locus YBR231C, strain swc5, stronger effect = lower value 1.02 | locus YBR279W, strain paf1, stronger effect = lower value 1.01 | locus YCL011C, strain gbp2, stronger effect = lower value 1.01 | locus YCL016C, strain dcc1, stronger effect = lower value 1.01 | locus YCL029C, strain bik1, stronger effect = lower value 0.995 | locus YCL061C, strain MRC1, stronger effect = lower value 1.01 | locus YCL069W, strain vba3, stronger effect = lower value 1.01 | locus YCR088W, strain abp1, stronger effect = lower value 1.01 | locus YDL005C, strain med2, stronger effect = lower value 1.01 | locus YDL035C, strain GPR1, stronger effect = lower value 1.03 | locus YDL040C, strain nat1, stronger effect = lower value 0.999 | locus YDL074C, strain BRE1, stronger effect = lower value 0.995 | locus YDL101C, strain DUN1, stronger effect = lower value 1.01 | locus YDL134C, strain PPH21, stronger effect = lower value 1.02 | locus YDL185W, strain tfp1, stronger effect = lower value 1.01 | locus YDL192W, strain arf1, stronger effect = lower value 1.01 | locus YDR001C, strain nth1, stronger effect = lower value 1 | locus YDR069C, strain doa4, stronger effect = lower value 1.01 | locus YDR101C, strain arx1, stronger effect = lower value 1 | locus YDR137W, strain rgp1, stronger effect = lower value 1.04 | locus YDR150W, strain NUM1, stronger effect = lower value 1 | locus YDR159W, strain sac3, stronger effect = lower value 0.998 | locus YDR162C, strain NBP2, stronger effect = lower value 1.02 | locus YDR195W, strain ref2 0.991 | locus YDR297W, strain sur2, stronger effect = lower value 1 | locus YDR318W, strain mcm21, stronger effect = lower value 1.02 | locus YDR334W, strain swr1, stronger effect = lower value 1.01 | locus YDR335W, strain msn5, stronger effect = lower value 1.01 | locus YDR388W, stronger effect = lower value 1.01 | locus YDR392W, strain spt3, stronger effect = lower value 1.02 | locus YDR502C, strain sam2, stronger effect = lower value 0.998 | locus YEL003W, strain gim4, stronger effect = lower value 1.01 | locus YEL037C, strain rad23, stronger effect = lower value 1 | locus YEL061C, strain CIN8 (second series), stronger effect = lower value 1.01 | locus YEL061C, strain CIN8, stronger effect = lower value 1 | locus YER015W, strain faa2, stronger effect = lower value 0.989 | locus YER016W, strain bim1, stronger effect = lower value 1.01 | locus YER110C, stronger effect = lower value 1.02 | locus YER111C, strain swi4, stronger effect = lower value 0.994 | locus YER155C, strain BEM2 (second series), stronger effect = lower value 1.02 | locus YER155C, strain BEM2, stronger effect = lower value 1 | locus YER167W, strain BCK2, stronger effect = lower value 1.02 | locus YFR010W, strain ubp6, stronger effect = lower value 1.02 | locus YGL078C, strain dbp3, stronger effect = lower value 1 | locus YGL086W, strain mad1, stronger effect = lower value 0.998 | locus YGL167C, strain pmr1, stronger effect = lower value 1.01 | locus YGL173C, strain kem1, stronger effect = lower value 1.01 | locus YGL227W, strain vid30, stronger effect = lower value 1.01 | locus YGL240W, strain doc1, stronger effect = lower value 1.03 | locus YGL248W, strain PDE1, stronger effect = lower value 0.997 | locus YGL253W, strain hxk2, stronger effect = lower value 1.02 | locus YGR135W, strain pre9, stronger effect = lower value 1.06 | locus YGR252W, strain gcn5, stronger effect = lower value 1.01 | locus YHR013C, strain ard1, stronger effect = lower value 1.03 | locus YHR027C, strain rpn1, stronger effect = lower value 1.02 | locus YHR030C, strain SLT2, stronger effect = lower value 1 and 1.06 | locus YHR079C, strain IRE1 (second series), stronger effect = lower value 1.01 | locus YHR079C, strain IRE1, stronger effect = lower value 1.06 | locus YHR094C, strain hxt1, stronger effect = lower value 1.01 | locus YHR129C, strain ARP1, stronger effect = lower value 1.02 | locus YHR142W, strain chs7, stronger effect = lower value 1.02 | locus YHR200W, strain rpn10, stronger effect = lower value 1.01 | locus YIL066C, strain RNR3, stronger effect = lower value 1 | locus YIL073C, strain SPO22, stronger effect = lower value 1.07 | locus YIL125W, strain kgd1, stronger effect = lower value 0.997 | locus YIR030C, strain dcg1, stronger effect = lower value 0.996 | locus YJL092W, strain hpr5, stronger effect = lower value 1.02 | locus YJL095W, strain BCK1 (second series), stronger effect = lower value 1.01 | locus YJL095W, strain BCK1, stronger effect = lower value 0.989 and 1.05 | locus YJL115W, strain asf1, stronger effect = lower value 1.01 | locus YJL129C, strain trk1, stronger effect = lower value 1 | locus YJL134W, strain LCB3, stronger effect = lower value 1.01 | locus YJL154C, strain vps35, stronger effect = lower value 1 | locus YJL164C, strain tpk1, stronger effect = lower value 1.01 | locus YJL166W, strain qcr8, stronger effect = lower value 0.998 | locus YJL168C, strain set2, stronger effect = lower value 1.01 | locus YJL187C, strain SWE1 (second series), stronger effect = lower value 0.984 | locus YJL187C, strain SWE1, stronger effect = lower value 1.01 | locus YJR043C, strain POL32, stronger effect = lower value 0.986 | locus YJR066W, strain TOR1, stronger effect = lower value 0.984
